# Only some compounds are listed: those with a hit (about 1.3% of all), similar ones and a draw of the others.
# RXFP1 ag = qHTS Assay for Agonists of the Relaxin Receptor RXFP1; Relaxin receptor 1 (Homo sapiens), Q9HBX9; HEK293T-RXFP1 cAMP TR-FRET, 30 min; response scale: percent of porcine relaxin response, buffer zero; Potency, µM (highest dose often 57.5 µM), inactives show at the top dose activation, actives largely listed as activators; hit rate 0.3% among 370,000; active = well fitted activation curve with a large enough effect; inconclusive = small, poorly fitted or top-dose-only effect; also: potency is read from the fitted curve at half-maximal effect; % is scaled to controls: 0 for no effect and ±100 for the full control effect; nearly all actives have a fitted effect of over 60% in size
# Target sequence (Q9HBX9 whole entry, looked up): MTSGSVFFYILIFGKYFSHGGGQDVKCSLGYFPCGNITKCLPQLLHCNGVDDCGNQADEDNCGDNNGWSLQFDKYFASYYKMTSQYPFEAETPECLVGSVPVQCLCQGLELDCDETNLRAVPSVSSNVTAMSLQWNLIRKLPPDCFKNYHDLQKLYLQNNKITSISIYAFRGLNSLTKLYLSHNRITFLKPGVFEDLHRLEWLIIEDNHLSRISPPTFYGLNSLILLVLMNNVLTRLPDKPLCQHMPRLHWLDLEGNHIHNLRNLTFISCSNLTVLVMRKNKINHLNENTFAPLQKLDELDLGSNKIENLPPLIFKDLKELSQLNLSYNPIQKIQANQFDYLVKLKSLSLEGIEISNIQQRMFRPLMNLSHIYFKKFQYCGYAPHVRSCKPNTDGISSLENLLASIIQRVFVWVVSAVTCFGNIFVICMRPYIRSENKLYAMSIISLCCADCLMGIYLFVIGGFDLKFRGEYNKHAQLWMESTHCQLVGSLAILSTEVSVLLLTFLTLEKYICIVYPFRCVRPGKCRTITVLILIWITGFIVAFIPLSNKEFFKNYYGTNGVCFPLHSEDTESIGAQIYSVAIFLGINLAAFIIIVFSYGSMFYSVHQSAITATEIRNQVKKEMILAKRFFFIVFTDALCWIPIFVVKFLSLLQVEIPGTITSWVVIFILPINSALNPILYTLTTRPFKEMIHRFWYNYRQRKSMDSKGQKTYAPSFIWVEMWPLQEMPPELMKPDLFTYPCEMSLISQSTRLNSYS
#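 cAMP rise read by TR-FRET after 30 min, 37C compound exposure (up to 58 uM) in RXFP1-transfected HEK293 cells with Ro 20174 present. EC50 from Hill-equation fits, with 29 nM porcine relaxin as 100% and buffer as basal.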
# RXFP1 antagonist = qHTS Assay for Antagonists of the Relaxin Receptor RXFP1; Relaxin receptor 1 (Homo sapiens), Q9HBX9; HEK293-RXFP1, relaxin-stimulated cAMP HTRF, 30 min; active compounds read low; activity change, negative = inhibition, % at 57.5 µM; hit rate 0.59% among 350,000; AID 1259400, 2018;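 active = activity change of -60% or lower, but not beyond a set lower limit; inconclusive = change between -60% and -40%, or beyond the set limit; inactive = change above -40%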; also: % is scaled to controls: 0 for no effect and ±100 for the full control effect
# gsp agonist = qHTS for Agonist of gsp, the Etiologic Mutation Responsible for Fibrous Dysplasia/McCune-Albright Syndrome: qHTS; gsp mutant cells, cAMP HTRF, 30 min; Potency, µM (top dose mostly 76.9 µM), for inactives: at the highest dose activation (cAMP increase), most hits filed as activators; hit rate 0.13% among 340,000; AID 624287, 2012; active = well fitted activation curve with a large enough effect; inconclusive = small, poorly fitted or top-dose-only effect, or another doubt; inactive = no such curve, though single readings can be large or run the other way; cell line not stated here;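 also: phosphodiesterase inhibitor Ro 20-1724 added with compounds to block cAMP breakdown; potency is read from the fitted curve at half-maximal effect; nearly all actives have a fitted effect of over 60% in size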
#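 Cells in DMEM/10% FBS with G418 were pretreated with compounds in DMSO plus […] (300 uM stock) for 30 min at 37C. cAMP was measured by HTRF (cAMP-d2 plus anti-cAMP antibody-K) after 30 min at room temperature.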
# pAkt inh = HTS Assay for Inhibitors of Akt Phophorylation: Primary Screen; Neuro2A IGF-stimulated pAkt S473 HTRF, 20 min; active compounds read low; activity change, % for hits at 50 µM; hit rate 0.32% among 360,000; in the data active = activity change below about -80%; inconclusive = mostly about -51% to -80%; also: % is scaled to controls: 0 for no effect and ±100 for the full control effect
#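 Neuro2A cells (4,500/well, DMEM with 0.5% FBS) were treated with compound at a single 50 µM final concentration, stimulated with 6 nM IGF for 20 min at 37 °C, and lysed. Phospho-Akt Ser473 was read by HTRF as 665/615 ratio ×10^4.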
# gsp antag = qHTS for Antagonists of gsp, the Etiologic Mutation Responsible for Fibrous Dysplasia/McCune-Albright Syndrome: qHTS; gsp-mutant cells, cAMP HTRF, 30 min; Potency, µM (titrated, usually from 76.9 µM), for the others: at the top dose activity change, negative = inhibition, actives largely listed as inhibitors; hit rate 0.4% among 340,000; AID 624288, 2012; calls by dose curve; cell line not stated here;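 also: intracellular cAMP measured with PDE inhibitor Ro 20-1724 present during compound exposure; potency is read from the fitted curve at half-maximal effect; % is scaled to controls: 0 for no effect and ±100 for the full control effect; nearly all actives have a fitted effect of over 65% in size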
#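 Measurement of cellular cAMP by homogeneous time-resolved fluorescence following a 30 min compound exposure at 37C. The PDE inhibitor […] was present throughout; the assay buffer was DPBS with 0.05% BSA and 0.005% Tween 20.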
# Numbers without * were called inactive; i = inactive; ? = inconclusive; nt = no result given; [ ] = dose if it differs, or a comment.
SMILES,RXFP1 ag,RXFP1 antagonist,gsp agonist,pAkt inh,gsp antag
Cc1cccc(CNC(=O)C2CCN(c3nc4ccc(Cl)cc4[nH]3)CC2)c1,5%,-72*,nt,nt,nt
CCOC(=O)Nc1nc(-c2ccccc2)c(C(=O)c2ccccc2)s1,7%,7,?,nt,11%
N#C/C(=C\c1cccs1)C(=O)c1ccccc1Cl,0%,-61*,-3%,i,-1%
COc1ccc(C2(CNC(=O)C(=O)Nc3ccc(C)c(Cl)c3)CCCC2)cc1OC,1%,-7,nt,nt,nt
COc1ccc(-c2cc(C(F)(F)F)nc(SCC(=O)NCCc3ccc(OC)c(OC)c3)n2)cc1,1%,nt,nt,nt,nt
CCOC(=O)c1c(NC(=S)NCCc2ccccc2)sc2c1CC(C(C)C)OC2 (stereo not given),0%,15,29%,i,-6%
Cc1ccc(NC(=O)CNc2ccc(Cl)c(Cl)c2)cc1S(=O)(=O)N(C)C,2%,5,-33%,i,40µM*
Cc1cc(=O)[nH]c(-n2nc(C)c(Oc3ccccc3O)c2C)n1,0%,2,6%,-110%*,-4%
COc1cccc(C2C(=O)N(C3CCCCC3)CC(=O)N2Cc2ccc(Cl)cc2)c1 (stereo not given),3%,-22,nt,nt,nt
O=C(OCCOCCN=C1NS(=O)(=O)c2ccccc21)c1ccncc1,0%,3,7%,-107%*,5%
CN(C)S(=O)(=O)c1ccc(Cl)c(NC(=O)CN2CCN(Cc3ccc4c(c3)OCO4)CC2)c1,3%,0,10%,i,11µM*
Cc1cc(C)cc(N2CCn3c2nc2c3c(=O)n(CCc3ccccc3)c(=O)n2C)c1,0%,-9,nt,nt,nt
O=C(Nc1ccc(NC(=O)c2cccs2)cc1)c1cccc(Br)c1,4%,-7,nt,nt,nt
O=[N+]([O-])c1ccc(CSc2nnc3ccccn23)cc1,17%,-1,18µM*,i,1%
COc1ccc2c(c1)CCc1c(C(=O)N3CCOCC3)noc1-2,-1%,-12,5%,i,-7%
O=C(CCCCCNc1nc(=S)[nH]c2ccccc12)NCCc1ccc(Cl)cc1,6%,-65*,-4%[15.4 µM],i,2%
COc1ccc2c(c1)oc(=O)c1ccccc12,-2%,2,-47%,i,0%
O=[N+]([O-])c1ccc(N=Nc2c(Cl)cc(O)cc2Cl)cc1,0%,3,-26%,i,16µM*
Cc1ccccc1N/N=C/c1sc(=O)n(Cc2cccc(C(=O)O)c2)c1Cl,-2%,-73*,?,i,?
CCCN1C(C(=O)c2ccccc2)=C(OC(=O)COc2ccc(C)cc2)c2ccccc2S1(=O)=O,-1%,0,nt,nt,nt
CC(C)Oc1ccc(CN2CCc3nc(Nc4ccc5c(c4)OCCO5)ncc3C2)cc1,0%,?,nt,nt,nt
Cc1nc(SCC(=O)NCCc2ccccc2)c2oc3ccccc3c2n1,3%,2,-14%,i,11%
COc1cccc(CCNC(=O)c2cnc3sc(N4CCCC4)nn3c2=O)c1,4%,-6,nt,nt,nt
CCc1nc(SCc2ccc(F)cc2)[nH]c(=O)c1C#N,-1%,-18,-11%,i,35µM*
COc1cc(C(=O)Oc2ccc3c(c2)OCC3=O)cc(OC)c1OC,-1%,-7,-41%,i,13%
SMILES,RXFP1 ag,RXFP1 antagonist,gsp agonist,pAkt inh,gsp antag
CCOC(=O)C(C(=O)Nc1ccccc1)C1CCCCC1 (stereo not given),2%,0,-3%,i,-7%
Cc1ccc(-c2cc(-c3ccccc3)[nH]c(=S)c2C#N)cc1,12%,5,?,i,1%
O=C(O)COc1ccccc1/C=C1\C(=O)Nc2ccc(Br)cc21,-1%,-19,-9%[15.4 µM],i,3%
Cc1csc2ncc(C(=O)NC(C)c3ccccc3)c(=O)n12 (stereo not given),10%,5,18µM*,i,-2%
COC(=O)C(Cc1csc2ccc(Cl)cc12)NC(=O)c1ccc(Cl)cc1 (stereo not given),-1%,-68*,4%,i,-15%
COc1ccc(N2Cc3cccc(C(=O)Nc4cccc(F)c4)c3C2=O)cc1,6%,1,nt,nt,nt
COc1ccccc1C(=O)NCc1nnnn1-c1ccc(C)c(C)c1,1%,-17,nt,nt,nt
CCc1ccc(Nc2n[n+](-c3ccccc3)c(-c3c(Cl)cccc3Cl)s2)cc1,1%,nt,nt,i,32µM*
CC(C)(CC(=O)OCC(=O)Nc1ccc(F)c(Cl)c1)CC1=NS(=O)(=O)c2ccccc2N1,-1%,nt,nt,nt,nt
Cc1ccc(C)c(OCCOCCn2c(-c3ccc(Br)cc3)nc3ccccc3c2=O)c1C,4%,-2,nt,nt,nt
CCN(CC)CCN(C(=O)c1ccc([N+](=O)[O-])cc1)c1nc2c(OC)cccc2s1,7%,0,13µM*,i,3%
O=C(NC(=S)Nc1ccc2oc(-c3ccncc3)nc2c1)c1ccccc1F,-2%,6,0%,i,32µM*
Cc1nc2ccc(NC(=O)c3ccc(Br)o3)cc2s1,-1%,-92*,-1%[15.4 µM],i,1%
C=C1C(=O)C23CCC4C(C)(C(=O)OC)CCCC4(C)C2CCC1(O)C3 (stereo not given),nt,-92*,9%,i,7%
CC(C)(C)c1ccc(C(=O)Nc2ccc(C(=O)N3CCOCC3)cc2)cc1,6%,-76*,-16%,i,5%
CN=c1scc(-c2ccccc2F)n1/N=C/c1ccc(O)c(O)c1O,-3%,-65*,3%[15.4 µM],i,16%
Cc1ccc(C(=O)N(Cc2ccco2)Cc2sccc2C)cc1,0%,-98*,nt,nt,nt
CCOc1ccc(C(C)=O)cc1CN1C(=O)NC2(CCCCCC2)C1=O,-1%,-101*,?,i,4%
CCN(CC)CC(=O)Oc1ccc(NC(C)=O)cc1,nt,10,nt,nt,nt
O=S(=O)(NCC(c1cccs1)S(=O)(=O)c1ccccc1)c1ccccc1 (stereo not given),-2%,5,nt,nt,nt
COc1cccc(NS(=O)(=O)c2cc(-c3cnc(C4CC4)o3)ccc2C)c1,0%,nt,nt,nt,nt
COC(=O)c1ccc(CSc2nc3ccccc3s2)o1,0%,7,-13%,i,-3%
Cc1cc(N2CCOCC2)nc2ccc(NC(=O)CCC(=O)N3CCCCC3)cc12,3%,-4,7%,i,-1%
CC(CSC(=O)c1ccccc1)C(=O)N1C[C@@H](Sc2ccccc2)C[C@H]1C(=O)O (stereo not given in full),nt,-9,nt,nt,nt
Cc1nnc(NC(=O)CSCc2cc(=O)c3ccc(C)c(C)c3[nH]2)s1,1%,-5,nt,nt,nt
O=C(CSc1n[nH]c(=O)n1C1CC1)Nc1cc(Cl)ccc1Oc1ccccc1,0%,-6,-3%,i,35µM*

# Bioassay records deposited in PubChem by National Center for Advancing Translational Sciences (NCATS).
